The values below come from PubChem BioAssay (EPA / NIEHS).

Inconclusive results are not listed. Activity calls are given as the source filed them. Rule for the calls: active = hit-call score of the fitted dose curve at least 0.9, where 1 is the maximum; inconclusive = response in the unintended direction; inactive = score below 0.9.

Read-out in this assay: xenobiotic metabolism (CYP1A1), CYP1A1 (gene 1543)
As to the kind of experiment: CLD_CYP1A1_24hr: CellzDirect (CLD) Gene Expression Assay for xenobiotic metabolism (CYP1A1) at 24 hours (AID 2283673). The method, then:
CLD_24hr is a cell-based, multiplexed-readout assay that uses hepatocyte, a human liver primary cell, with measurements taken at 24 hours after chemical dosing in a 96-well plate.CLD_CYP1A1_24hr is one of 16 assay component(s) measured or calculated from the CLD_24hr assay. It is designed to make measurements of mRNA induction, a form of inducible reporter, as detected with chemiluminescence signals by Quantitative Nuclease Protection Assay (qNPA) technology.Data from the assay component CLD_CYP1A1_24hr was analyzed at the endpoint, CLD_CYP1A1_24hr, in the positive analysis fitting direction relative to DMSO as the negative control and baseline of activity. Using a type of inducible reporter, gain-of-signal activity can be used to understand changes in the reporter gene as they relate to the gene CYP1A1. Furthermore, this assay endpoint can be referred to as a primary readout. To generalize the intended target to other relatable targets, this assay endpoint is annotated to the cyp intended target family, where subfamily is xenobiotic metabolism.
Human hepatocyte cultures were treated daily for two consecutive days with fresh dosing solutions containing appropriate concentrations of the 320 ToxCast chemicals (chemical identities were blinded to CellzDirect and other ToxCast collaborators), vehicle control (0.2% DMSO), and positive control inducers as summarized in Table 1. Due to the large number of treatment groups and chemicals examined, the ToxCast chemicals were divided into two groups (spanning two independent cultures of hepatocytes from separate donor preparations (Hu778: ToxCast plates 1 and 2; Hu776: ToxCast plates 3 and 4). Each preparation of human hepatocyte cultures was treated with respective vehicle control, medium only control, set of six positive controls/reference chemicals for the five hepatic receptor pathways, and a subset of eight of the ToxCast chemicals (indoxacarb, pyrithiobac-sodium, norflurazon, cyhalofop-butyl, methomyl, thiram, acetochlor, and propiconazole). These replicate data, coupled with internal replicates designed within the blinded ToxCast chemical library, provided additional data to evaluate interindividual differences between hepatocyte preparations and their potential impact on chemical profiles.Cell morphology and integrity were evaluated using phase-contrast microscopy as an indicator of hepatocyte cell health (Tyson & Green, 1987). Cultures for each treatment group (i.e., media, vehicle [0.2% DMSO], positive control inducers [multiple concentrations], and the ToxCast chemicals [multiple concentrations]) were observed and cell morphology was assessed relative to vehicle control cultures at each harvest time point (0, 6, 24, or 48 h). […] Images were evaluated at the conclusion of the study to assess changes in cell integrity and account for the effects of chemical exposure on uncharacteristic changes in concentration-dependent gene expression profiles. The results from these determinations of apparent cytotoxicity were annotated (yes/no) alongside the corresponding qNPA data for reference.At the conclusion of each treatment period, hepatocyte cultures (96-well) were washed with 1 volume of HBSS, lysed by addition of 25 ul ArrayPlate lysis buffer (HTG, Tucson, AZ), and 70 ul/well of Denaturation Oil, denatured by incubation at 95C for 10 min, and frozen at approximately -70C until analysis by nuclease protection assay (qNPA) (Roberts et al., 2007). For qNPA analysis, cell lysates were thawed at 50C for approximately 30 min, qNPA probes were added, and samples were incubated at 95C for 10 min to begin the detection process by denaturing the target RNA, dissociating the duplexes and secondary structure hybridization. At the conclusion of the hybridization period, S1 nuclease reagent was added to each sample to digest all nonprotected nucleotides at 50C for 60-90 min. […]
The AC50 is the concentration giving half of the maximal activity seen. `CCNP(=S)(OC)O/C(C)=C/C(=O)OC(C)C` (stereo not given): the AC50 is 3.93 µM (active).

As to `CCOc1nc(C(Cl)(Cl)Cl)ns1`, the molecule was called inactive.

For the molecule `CC1(C)C(C=C(Cl)Cl)C1C(=O)OC(C#N)c1cccc(Oc2ccccc2)c1` (stereo not given), the AC50 is 8.15 µM (active).

As for `CCCCC(C#N)(Cn1cncn1)c1ccc(Cl)cc1` (stereo not given), the AC50 was 35.3 µM (active).

As to `COC(=O)N(C(=O)N1CO[C@@]2(C(=O)OC)Cc3cc(Cl)ccc3C2=N1)c1ccc(OC(F)(F)F)cc1`, the AC50 is 1.86 µM (active).

`N#Cc1c[nH]cc1-c1cccc2c1OC(F)(F)O2`: the AC50 is 3.64 µM (active).

`Cc1ccc(N=CN(C)C=Nc2ccc(C)cc2C)c(C)c1`: the AC50 is 1.9 µM (active).

As to `CC1(C)C(C(=O)OC(C#N)c2cccc(Oc3ccccc3)c2)C1(C)C` (stereo not given), the molecule was called inactive.

Regarding `Clc1cccc(C(Cl)(Cl)Cl)n1`, the AC50 is 3.97 µM (active).

Consider `CCN(CC)c1nc(C)cc(OP(=S)(OC)OC)n1`, for which the AC50 was 5.14 µM (active).

In the case of `CN=C=S`, the result was inactive.

As to `O=C(Nc1ccccc1-c1ccc(Cl)cc1)c1cccnc1Cl`, the AC50 is 5.36 µM (active).

Turning to `CO/N=C(/C1=NOCCO1)c1ccccc1Oc1ncnc(Oc2ccccc2Cl)c1F`, the molecule was called inactive.

In the case of `CCOC(=O)C(C)OC(=O)c1cc(Oc2ccc(C(F)(F)F)cc2Cl)ccc1[N+](=O)[O-]` (stereo not given), the AC50 was 20 µM (active).

Take `CC(C)=CC1C(C(=O)OCc2coc(Cc3ccccc3)c2)C1(C)C` (stereo not given): the result was inactive.

Regarding `COP(=S)(OC)Oc1ccc([N+](=O)[O-])c(C)c1`, the AC50 was 3.97 µM (active).

On to `COP(=O)(OC)O/C(C)=C/C(=O)N(C)C`, for which the molecule was called inactive.

As to `CS(=O)(=O)c1ccc(C(=O)C2C(=O)CCCC2=O)c([N+](=O)[O-])c1`, the result was inactive.

As for `COCC(=O)N(c1c(C)cccc1C)C(C)C(=O)OC` (stereo not given), the molecule was called inactive.

Consider `Cc1nc(N(C)C)nc(OC(=O)N(C)C)c1C`, for which the AC50 was 2.75 µM (active).

As to `COc1cc(Cl)c(OC)cc1Cl`, the molecule was classed as inactive.

`CC(C)N1C(=O)c2ccccc2NS1(=O)=O`: the result was inactive.

As to `COC(=O)NS(=O)(=O)c1ccc(N)cc1`, the AC50 is 0.00106 µM (active).

`CCC(C)n1c(=O)[nH]c(C)c(Br)c1=O` (stereo not given): the AC50 is 5.45 µM (active).

Turning to `Cn1c(-c2ccccc2)cc(-c2ccccc2)[n+]1C`, the AC50 is 0.158 µM (active).

For `CCOP(=O)(OCC)Oc1nc(Cl)c(Cl)cc1Cl`, the call was inactive.

With `COc1cc(OC)nc(NC(=O)NS(=O)(=O)c2ncccc2OCC(F)(F)F)n1`, the molecule was called inactive.

As for `Clc1nc(Cl)nc(Nc2ccccc2Cl)n1`, the call was inactive.

Turning to `OC(c1ccc(Cl)cc1)(c1ccc(Cl)cc1)C(Cl)(Cl)Cl`, the AC50 is 20 µM (active).

As for `Nc1c(Cl)c(Cl)nc(C(=O)O)c1Cl`, the result was inactive.

`CS(=O)(=O)c1cc(C(F)(F)F)ccc1C(=O)c1cnoc1C1CC1`: the molecule was called inactive.

With `CNC(=O)Oc1cccc2ccccc12`, the AC50 was 8.24 µM (active).

For `COC(=O)c1c(C(F)F)nc(C(F)(F)F)c(C2=NCCS2)c1CC(C)C`, the AC50 is 36.1 µM (active).

`CCN(CC)C(=O)C(C)Oc1cccc2ccccc12` (stereo not given): the molecule was called inactive.

On to `Cc1cc(C)nc(Nc2ccccc2)n1`, for which the AC50 is 7.59 µM (active).

On to `CC1(C)CCC(=Cc2ccc(Cl)cc2)C1(O)Cn1cncn1` (stereo not given), for which the AC50 is 4.02 µM (active).

As to `CCCCC(O)(Cn1cncn1)c1ccc(Cl)cc1Cl` (stereo not given), the AC50 was 4.35 µM (active).

For the molecule `Cc1c(COC(=O)[C@@H]2[C@H](/C=C(\Cl)C(F)(F)F)C2(C)C)cccc1-c1ccccc1`, the AC50 was 31.6 µM (active).

Turning to `CC(C)NC(=O)N1CC(=O)N(c2cc(Cl)cc(Cl)c2)C1=O`, the AC50 was 20 µM (active).

Regarding `Nc1cnn(-c2ccccc2)c(=O)c1Cl`, the outcome was inactive.
